Screens: PubChem BioAssay, National Center for Advancing Translational Sciences (NCATS)
AmpC no deterg: blocks E. coli AmpC beta-lactamase in detergent-free assay | P00811 | AmpC nitrocefin hydrolysis, absorbance 480 nm, 0.0001% Triton | Potency, µM (top dose mostly 57.1 µM), hits mostly inhibitors | 330,000 tested, 0.52% active; also: nearly all actives have a fitted effect of over 20% in size
Target sequence (P00811 whole entry, looked up): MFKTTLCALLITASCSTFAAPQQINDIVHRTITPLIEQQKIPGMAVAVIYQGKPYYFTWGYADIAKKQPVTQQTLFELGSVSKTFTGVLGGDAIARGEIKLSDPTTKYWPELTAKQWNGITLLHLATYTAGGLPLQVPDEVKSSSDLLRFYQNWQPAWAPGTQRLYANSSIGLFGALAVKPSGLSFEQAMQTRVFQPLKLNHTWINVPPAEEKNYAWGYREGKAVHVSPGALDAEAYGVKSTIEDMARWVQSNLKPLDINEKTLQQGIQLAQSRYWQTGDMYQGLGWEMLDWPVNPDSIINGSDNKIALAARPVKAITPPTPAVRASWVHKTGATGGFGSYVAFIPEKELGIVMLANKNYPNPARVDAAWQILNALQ
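20 mM phosphate pH 7.0 + 0.01% (detergent screen) or 0.0001% Triton X-100; 5.3 nM AmpC reagent; cpd preinc 15 min RT; nitrocefin (800 uM stock) to start; A480 q20 s × 4 min; Activity was normalised to no-enzyme and no-compound control wells.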
Pf growth 48h: inhibits P. falciparum growth in the first generation, 48 h; Potency, µM (highest dose often 28.7 µM), hits mostly inhibitors; AID 504832; 310,000 tested, 5.9% active; P. falciparum luciferase growth in erythrocytes, 48 h
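First compound was added to culture medium, then infected red cells at 0.1% parasitemia and 2% hematocrit (final). After incubation at 37 C under 5% CO2, luciferase detection reagent was dispensed and light output recorded.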
AmpC detergent: AmpC beta-lactamase inhibition with detergent present; P00811; AmpC hydrolysis of nitrocefin, absorbance 480 nm, 0.01% Triton; Potency, µM (series often up to 114 µM), actives largely listed as inhibitors; 370,000 tested, 0.041% active; also: nearly all actives have a fitted effect of over 25% in size
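AmpC (5.3 nM in the dispensed reagent) in 20 mM phosphate pH 7.0 with 0.01% (detergent screen) or 0.0001% Triton X-100 was preincubated with compounds for 15 min at room temperature. Nitrocefin was then added from an 800 uM solution, and hydrolysis was followed at 480 nm.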
HCV inh: HCV inhibition. Huh7.5.1 HCVcc-Cre infection, luciferase reporter, 44 h. Potency, µM (top dose mostly 41.8 µM), usual class: inhibitors. 340,000 tested, 3.4% active. AID 651820
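Compounds are dispensed onto cells plated 4 h earlier at 1,000 per well, with HCVcc-Cre virus (about 0.5 moi) added next. Following 44 h of culture, luminescent signal is measured for 15 sec after 15 min with substrate at room temperature.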
AMA1 RON2 block: inhibitors of Plasmodium falciparum AMA1-RON2 interaction; Potency, µM (highest dose often 58.2 µM), actives largely listed as inhibitors; AlphaScreen AMA1-biotinylated RON2 peptide binding; 360,000 tested, 0.2% active; AID 720542; also: nearly all actives have a fitted effect of over 45% in size
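AMA1 (3D7) with his tag at 25 nM final met compounds first, then biotinylated RON2 peptide at 25 nM; detection used donor plus acceptor beads, 10 µg/mL apiece, read by AlphaScreen after 30 min at room temperature.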
Pf growth 96h: inhibits malaria parasite growth, 96 h. Potency, µM (doses to about 28.7 µM), usual class: inhibitors. 320,000 tested, 6.9% active. P. falciparum luciferase reporter growth, 96 h. AID 504834
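96 h incubation, 37 C, 5% CO2, of luciferase-reporter P. falciparum-infected RBCs (2% hematocrit, 0.05% parasitemia final) with test compounds; endpoint luminescence.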
Hits are given with their value; [ ] = another dose, or the depositor's remark. An excerpt weighted towards active compounds, which were near 11% of everything screened. Calls follow the shape of the dose curve; as a rule, active = well fitted curve in the direction sought with a large enough effect; inconclusive = small, poorly fitted or top-dose-only effect, or another doubt; inactive = no such curve, though single readings can be large; an effect the other way counts as inactive or inconclusive.

`O=[N+]([O-])c1cccc(S(=O)(=O)Nc2cccc(-c3ccc(N4CCCC4)nn3)c2)c1` gave AmpC no deterg inactive, Pf growth 48h inconclusive, AmpC detergent inconclusive, HCV inh inactive, AMA1 RON2 block inactive and Pf growth 96h 6.6µM.
`Cc1cccc(-c2nc(SCCCOc3ccccc3Cl)n3[nH]c(=O)cc3n2)c1` gave AmpC detergent inactive.
Screening CCC12CN3CCN(CC(C3)/C1=N/NC(N)=O)C2 returned AmpC no deterg inactive, Pf growth 48h inactive, AmpC detergent inactive, HCV inh inactive, AMA1 RON2 block inactive and Pf growth 96h inactive.
`CC(C)C1CC(CCNCc2ccc(N(C)C)cc2)(c2ccccc2)CCO1` (stereo not drawn) gave AmpC no deterg inactive, Pf growth 48h inconclusive, AmpC detergent inactive, HCV inh 11µM, AMA1 RON2 block inconclusive and Pf growth 96h inconclusive.
Screening Cc1ccc(S(=O)(=O)Nc2cccc(-c3ccc(N4CCCCCC4)nn3)c2)cc1 returned AmpC no deterg 0.71µM, Pf growth 48h inactive, AmpC detergent inactive, HCV inh inactive, AMA1 RON2 block inactive and Pf growth 96h inactive.
Screening Cc1ccc(CN2CCC(CNc3ncnc4onc(-c5ccc(Cl)cc5)c34)CC2)cc1 returned AmpC detergent inactive.
Screening Cc1cccc(NC(=O)NCc2ccc3c(c2)cc(C)n3C)c1 returned AmpC no deterg inactive, Pf growth 48h inconclusive, AmpC detergent inconclusive, HCV inh inactive, AMA1 RON2 block inactive and Pf growth 96h 10µM.
For CCOC(=O)c1cc(C)sc1NC(=O)CSc1nnnn1C the results were AmpC no deterg inactive, Pf growth 48h inactive, AmpC detergent inactive, AMA1 RON2 block inactive and Pf growth 96h 1.7µM.
For CN(Cc1ccccc1F)c1nc(-c2cccnc2)nc2ccccc12 the results were AmpC no deterg inactive, Pf growth 48h inconclusive, AmpC detergent inconclusive, HCV inh inconclusive, AMA1 RON2 block inactive and Pf growth 96h inconclusive.
For O=C(CSc1nnc2c(Cl)cc(C(F)(F)F)cn12)N(Cc1ccccc1)Cc1ccccc1 the results were AmpC no deterg inactive, Pf growth 48h inactive, AmpC detergent inactive, HCV inh inactive, AMA1 RON2 block inactive and Pf growth 96h inconclusive.
Screening CSc1ccccc1NC(=O)Cn1c(-c2cscn2)nc2ccccc21 returned AmpC no deterg inactive, Pf growth 48h inactive, AmpC detergent inactive, HCV inh inactive, AMA1 RON2 block inactive and Pf growth 96h inactive.
Cc1ccc(C(C)C)c(OCCNCc2ccccc2)c1 was read as AmpC no deterg inactive, Pf growth 48h inactive, AmpC detergent inconclusive, HCV inh inactive, AMA1 RON2 block inactive and Pf growth 96h inactive.
`CCc1cc2ccc(OC)cc2nc1SCC(=O)N1CCN(C(=O)c2ccco2)CC1` gave AmpC no deterg inactive, Pf growth 48h inconclusive, AmpC detergent inactive, HCV inh inconclusive, AMA1 RON2 block inactive and Pf growth 96h inconclusive.
Screening COC(=O)CCCC1=CC2=C(c3ccccc3)C(=O)C(C)(OC(=O)C3CCCC3)C(=O)C2=CN1Cc1ccco1 (stereo not drawn) returned AmpC no deterg inactive, Pf growth 48h inconclusive, AmpC detergent inactive, HCV inh inactive, AMA1 RON2 block inactive and Pf growth 96h 12µM.
CN(C)C(=O)Oc1ccc2oc(=O)cc(-c3cc4ccccc4o3)c2c1 was read as AmpC no deterg inactive, Pf growth 48h inactive, AmpC detergent inactive, HCV inh 11.2µM, AMA1 RON2 block inactive and Pf growth 96h inactive.
For CCN1CCN(c2ccc(S(=O)(=O)N3CCCCC3)cc2NC(=O)c2ccc([N+](=O)[O-])o2)CC1 the results were AmpC no deterg inconclusive, Pf growth 48h 13.1µM, AmpC detergent inconclusive, HCV inh 3.55µM, AMA1 RON2 block inactive and Pf growth 96h 8.28µM.
For COc1ccc(-c2noc(-c3ccc(NC4CCCCC4)c([N+](=O)[O-])c3)n2)cc1 the results were AmpC detergent inactive.
